Assay results taken from PubChem BioAssay (NCATS).
Inconclusive results are not listed. Active and inactive are the calls of the source. Calls come from the whole dose curve; as a rule, active = well fitted curve in the direction sought with a large enough effect; inconclusive = small, poorly fitted or top-dose-only effect, or another doubt; inactive = no such curve, though single readings can be large; an effect the other way counts as inactive or inconclusive.

How the values were obtained:
[1] = tested on: CRL-7250; assay: Cytotoxic Profiling of Annotated Libraries Using Quantitative High-Throughput Screening (AID 1296008); settings: Five cell lines viability, CellTiter-Glo ATP luminescence, 48-72 h; max response: hits give low values; note: nearly all actives have a fitted effect of over 60% in size; for max response: % is set by controls: 0 for no effect and ±100 for the full control effect
Procedure, shortened: (§1)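 Cytotoxicity was measured as CellTiter-Glo ATP luminescence, read after 10 min at room temperature. Compound treatment of the cells lasted 48 or 72 hr at 37 degrees Celsius in a qHTS format.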

[2] = tested on: HEK293; assay: as above; settings: Five cell lines viability, CellTiter-Glo ATP luminescence, 48-72 h; max response: hits give low values
Procedure, shortened: as §1

[3] = tested on: HaCat; assay: as above; settings: Five cell lines viability, CellTiter-Glo ATP luminescence, 48-72 h; max response: hits give low values
Procedure, shortened: as §1

[4] = tested on: KB-3-1; assay: as above; settings: Five cell lines viability, CellTiter-Glo ATP luminescence, 48-72 h; max response: hits give low values
Procedure, shortened: as §1

[5] = tested on: NIH3T3; assay: as above; settings: Five cell lines viability, CellTiter-Glo ATP luminescence, 48-72 h; max response: hits give low values
Procedure, shortened: as §1

[6] = tested on: HACAT; assay: qHTS assay to identify novel small-molecules to repurpose for Merkel cell carcinoma treatment (AID 1296009); settings: MCC and control cell lines, CellTiter-Glo viability, 72 h; at 44.8 µM (top of the series) unless noted; note: nearly all actives have a fitted effect of over 60% in size
Procedure, shortened: (§2)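 72 hr, 37 degree celsius; NPC 8-pt / MIPE 11-pt dose response; compound pinned in DMSO; CellTiter-Glo, 10 min RT, luminescence; normalized to no-cell and DMSO controls.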

[7] = tested on: HEK293T; assay: as above; settings: MCC and control cell lines, CellTiter-Glo viability, 72 h; series mostly up to 44.8 µM
Procedure, shortened: as §2

[8] = tested on: C33A; assay: Primary qHTS to identify gynecologic anti-cancer compounds using libraries of approved drugs and bioactive compounds (AID 1345084); settings: Gynecologic cancer cell panel viability, ATPlite luminescence, 48 h; series mostly up to 57.5 µM; note: % is set by controls: 0 for no effect and ±100 for the full control effect; nearly all actives have a fitted effect of over 55% in size
Procedure, shortened: (§3)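 48 h compound exposure at 37 C, 5% CO2; five-point qHTS. ATPlite luminescence readout of cell ATP.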

[9] = tested on: CAOV3; assay: as above; settings: Gynecologic cancer cell panel viability, ATPlite luminescence, 48 h; series mostly up to 57.5 µM
Procedure, shortened: as §3

[10] = tested on: CASKI; assay: as above; settings: Gynecologic cancer cell panel viability, ATPlite luminescence, 48 h; series mostly up to 57.5 µM
Procedure, shortened: as §3

[11] = tested on: Es-2; assay: as above; settings: Gynecologic cancer cell panel viability, ATPlite luminescence, 48 h; series mostly up to 57.5 µM
Procedure, shortened: as §3

[12] = tested on: HeLa; assay: as above; settings: Gynecologic cancer cell panel viability, ATPlite luminescence, 48 h; series mostly up to 57.5 µM
Procedure, shortened: as §3

[13] = tested on: NIH3T3; assay: qHTS assay to identify novel small-molecules to repurpose for Merkel cell carcinoma treatment (AID 1296009); settings: MCC and control cell lines, CellTiter-Glo viability, 72 h; at 44.8 µM (top of the series) unless noted; note: nearly all actives have a fitted effect of over 60% in size
Procedure, shortened: as §2

CC(C)c1cc2c(c(O)c1O[C@@H]1O[C@H](CO)[C@@H](O)[C@H](O)[C@H]1O)CC1(O)CCC(O)C(C)(C)C1CC2 (some centres not stated)
inactive: outcome [1] | outcome [2] | outcome [3] | max response [4] 2.46% | max response [5] 0.487% | outcome [6] inactive [at 17.4 µM] | Potency [7] | Potency [8] | Potency [9] | Potency [10] | Potency [11] | Potency [12]

CCCOc1ccn2c(C(C)=O)cc(-c3ccccc3S(C)(=O)=O)c2c1
inactive: outcome [1] | outcome [2] | outcome [3] | max response [4] 3.55% | max response [5] -3.04% | outcome [6] | Potency [7] | Potency [8] | Potency [9] | Potency [10] | Potency [11] | Potency [12]

CCC(CC)n1ccc2c(C(=O)NCc3c(C)cc(C)[nH]c3=O)cc(C#N)cc21
inactive: max response [1] -1.01% | outcome [2] | outcome [3] | max response [4] 2.42% | max response [5] -0.643% | outcome [6] | Potency [7] | Potency [8] | Potency [9] | Potency [10] | Potency [11] | Potency [12]

COc1cc(C/C(=C/NC(C)=O)N(CC(=O)Cc2ccccc2)C(C)=O)cc2c1OCO2
inactive: max response [1] -6.34% | outcome [2] | outcome [3] | max response [4] 7.98% | max response [5] 2.9% | outcome [6] inactive [at 17.4 µM] | Potency [7] | Potency [8] | Potency [9] | Potency [10] | Potency [11] | Potency [12]

CC(C)CC(=O)O[C@@H]1OC=C(CO[C@@H]2O[C@H](CO[C@@H]3O[C@H](CO)[C@@H](O)[C@H](O)[C@H]3O)[C@@H](O)[C@H](O)[C@H]2O)[C@H]2C[C@H](O)[C@@H](CO)[C@@H]12
inactive: max response [1] 4.5% | outcome [2] | outcome [3] | outcome [4] | max response [5] 0.598% | outcome [6] inactive [at 17.4 µM] | Potency [7] | Potency [8] | Potency [9] | Potency [10] | Potency [11] | Potency [12]

CCC(C)/C=C(C)/C=C/C1=CC2=C(Cl)C(=O)C(C)(OC(C)=O)C(=O)C2=CN1C1CCCCN(C(CCC(N)=O)C(=O)O)C1=O (configuration not stated)
inactive: outcome [1] | outcome [2] | outcome [3] | outcome [4] | max response [5] -1.04% | outcome [6] inactive [at 17.4 µM] | Potency [7] | Potency [8] | Potency [9] | Potency [10] | Potency [11] | Potency [12]

Cc1c(N2C(=O)c3ccc(C(=O)O)cc3C2=O)c(=O)n(-c2ccccc2)n1C
inactive: outcome [1] | outcome [2] | outcome [3] | outcome [4] | outcome [5] | outcome [6] | Potency [7] | outcome [13] | Potency [8] | Potency [10] | Potency [11] | Potency [12]

c1ccc(Nc2nc3c(s2)CCCc2[nH]ncc2-3)nc1
inactive: max response [1] -6.19% | outcome [2] | outcome [3] | outcome [4] | max response [5] 3.95% | outcome [6] | Potency [7] | Potency [8] | Potency [9] | Potency [10] | Potency [11]

CC(C)CC(=O)n1cc(C(N)=O)c(=O)cc1C(O)c1ccccc1 (configuration not stated)
inactive: outcome [1] | outcome [2] | outcome [3] | outcome [4] | max response [5] 0.668% | outcome [6] | Potency [7] | Potency [8] | Potency [9] | Potency [10] | Potency [11] | Potency [12]

C=C1CCC(OC(C)=O)C2(C)CC3(O)OC(=O)C(C)=C3CC12 (configuration not stated)
inactive: max response [1] -6.35% | outcome [2] | outcome [3] | max response [4] 4.81% | max response [5] -2.74% | outcome [6] | Potency [7] | Potency [8] | Potency [9] | Potency [10] | Potency [11] | Potency [12]

CC(=O)Oc1cc2c(s1)CCN([C@H](C(=O)C1CC1)c1ccccc1F)C2
inactive: max response [1] -0.62% | outcome [2] | outcome [3] | outcome [4] | max response [5] 3.19% | outcome [6] | Potency [7] | Potency [8] | Potency [9] | Potency [10] | Potency [11] | Potency [12]

OC[C@H]1O[C@@H](Oc2ccc3c(c2)OC[C@H]2c4cc5c(cc4O[C@@H]32)OCO5)[C@H](O)[C@@H](O)[C@@H]1O
inactive: max response [1] -1.83% | outcome [2] | outcome [3] | outcome [4] | max response [5] 0.631% | outcome [6] inactive [at 17.4 µM] | Potency [7] | Potency [8] | Potency [9] | Potency [10] | Potency [11] | Potency [12]

COC1(CC(C)C)NC(=O)C(O)(Cc2ccccc2)NC1=O (configuration not stated)
inactive: max response [1] 2.47% | outcome [2] | outcome [3] | max response [4] -4.71% | outcome [5] | outcome [6] | Potency [7] | outcome [13] | Potency [8] | Potency [10] | Potency [11] | Potency [12]

Cc1cc(C)cc(NC(=O)Cc2ccc(OC(C)(C)C(=O)O)cc2)c1
inactive: max response [1] 0.247% | outcome [2] | outcome [3] | outcome [4] | max response [5] -1.99% | outcome [6] | Potency [7] | Potency [8] | Potency [9] | Potency [10] | Potency [11] | Potency [12]
